Source: PubChem
Shown are actives, neighbours in structure and some others; about 10% of the full set was active somewhere.
JMJD2A Tudor: blocks the human JMJD2A Tudor domain; O75164; AlphaScreen JMJD2A-Tudor / H3K4me3 peptide binding; Potency, µM (highest dose often 114 µM), most hits filed as inhibitors; 390,000 tested, 4.4% active; AID 504339; further: nearly all actives have a fitted effect of over 50% in size
BAZ2B inh: blocks human BAZ2B | 360,000 tested, 4.4% active | Potency, µM (titrated, usually from 114 µM), usual class: inhibitors | Q9UIF8 | AlphaScreen BAZ2B-H3K14Ac peptide displacement | AID 504333; further: nearly all actives have a fitted effect of over 60% in size
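Multi-concentration screen (max 110 uM) measuring displacement of acetylated histone H3 peptide from BAZ2B by AlphaScreen, using 50 nM protein, 50 nM peptide and 10 ug/mL streptavidin donor plus Ni-chelate acceptor beads.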
Six1-Eya2 inh: Six1/Eya2 interaction inhibition. Q15475+O00167. AlphaScreen GST-Six1/His-Eya2 binding, biochemical; stronger effect = lower value. activity change, % (test concentration not listed). 360,000 tested, 0.56% active; in the data active means activity change below about -65%; inconclusive means mostly about -30% to -63%
Target sequence (O00167 whole entry, looked up): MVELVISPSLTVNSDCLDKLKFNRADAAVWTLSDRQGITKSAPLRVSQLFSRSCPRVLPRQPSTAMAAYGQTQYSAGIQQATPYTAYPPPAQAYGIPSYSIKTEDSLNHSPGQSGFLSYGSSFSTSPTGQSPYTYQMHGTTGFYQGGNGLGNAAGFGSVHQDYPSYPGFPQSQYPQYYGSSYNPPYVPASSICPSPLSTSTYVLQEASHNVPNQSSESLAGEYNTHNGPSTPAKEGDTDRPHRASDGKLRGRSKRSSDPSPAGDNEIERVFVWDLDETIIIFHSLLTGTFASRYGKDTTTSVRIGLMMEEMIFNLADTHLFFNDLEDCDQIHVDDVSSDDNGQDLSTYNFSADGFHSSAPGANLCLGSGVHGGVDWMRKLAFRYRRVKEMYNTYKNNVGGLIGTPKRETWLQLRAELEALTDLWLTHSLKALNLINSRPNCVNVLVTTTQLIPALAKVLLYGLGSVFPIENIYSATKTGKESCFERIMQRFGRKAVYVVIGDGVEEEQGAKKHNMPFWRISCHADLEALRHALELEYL
Target sequence (Q15475 whole entry, looked up): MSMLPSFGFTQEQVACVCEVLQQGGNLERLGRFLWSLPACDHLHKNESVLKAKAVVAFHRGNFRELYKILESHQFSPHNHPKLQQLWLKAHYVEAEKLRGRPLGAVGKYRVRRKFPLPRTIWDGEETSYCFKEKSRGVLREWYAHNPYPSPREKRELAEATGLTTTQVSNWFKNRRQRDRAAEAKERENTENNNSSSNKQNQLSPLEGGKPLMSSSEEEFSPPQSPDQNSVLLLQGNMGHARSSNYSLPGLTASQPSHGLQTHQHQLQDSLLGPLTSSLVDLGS
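GST-Six1 + His-Eya2 (5X stock: 250/500 nM); Tris pH 8.0, 300 mM NaCl, 0.05% BSA, 0.02% Tween 20; GSH donor/Ni acceptor beads; 1 h 37 °C dark; AlphaScreen readout.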
CtBP-E1A inh: blocks the CtBP interaction with E1A; activity change, % (concentration not given with the values); 340,000 tested, 0.49% active; AlphaScreen GST-E1A/His-CtBP binding, 1536-well; stronger effect = lower value; in the data active means activity change below about -65%; inconclusive means mostly about -30% to -63%
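GST-E1A and His-tagged CtBP (125 nM each as 5X stock) were preincubated with pin-transferred compound for 2 h at 37 °C in the dark, then glutathione donor and nickel acceptor beads were added for 1 h before AlphaScreen reading.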
HP1b chromo inh: inhibitors of HP1-beta chromodomain binding to methylated histone tails. AID 540317. Potency, µM (series often up to 114 µM), most hits filed as inhibitors. P83916. 390,000 tested, 0.56% active. AlphaScreen HP1-beta / biotin-H3K9me3 peptide binding; further: nearly all actives have a fitted effect of over 70% in size
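Compound inhibition of the preformed complex between 50 nM HP1-beta and 50 nM biotinylated H3K9me3 peptide was read by AlphaScreen. Buffer was PBS pH 7.4 with 0.01% Tween-20. Incubations ran 30 min at room temperature, with 10 ug/mL donor/acceptor beads.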
G9a block: blocks human histone lysine methyltransferase G9a. G9a H3K9 monomethylation, AlphaScreen, 2 h. 350,000 tested, 8.8% active. Potency, µM (highest dose often 102 µM), actives largely listed as inhibitors; further: nearly all actives have a fitted effect of over 75% in size
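AlphaScreen detection with an anti-monomethyl H3K9 antibody quantified product after a 2 h room-temperature reaction containing 500 nM biotinylated H3K9 peptide, 20 µM SAM and 20 nM enzyme, which had been preincubated 15 min with compound.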
A number is an active result; . = inactive; ? = inconclusive; / = no result shown; [ ] = dose if it differs, or a comment. Unless noted, the call rests on the fitted dose curve; in most records, active means well fitted inhibition curve with a large enough effect; inconclusive means small, poorly fitted or top-dose-only effect; inactive means no such curve, though single readings can be large or run the other way.

SMILES	JMJD2A Tudor	BAZ2B inh	Six1-Eya2 inh	CtBP-E1A inh	HP1b chromo inh	G9a block
CCn1c(-c2ccc(N)cc2)nc2ccccc21	.	.	.	.	.	.
CCCCCCNc1nc(-c2ccc(OC)cc2)c(CCC(=O)O)s1	.	?	.	.	.	45µM
CC(=O)Oc1ccc(C(=O)OCC(=O)c2c(N)n(C)c(=O)n(C)c2=O)cc1OC(C)=O	.	.	-83	.	.	50µM
O=C(COC(=O)c1ccc2c(c1Cl)C(=O)c1ccccc1C2=O)NC1CC1	?	?	?	?	.	?
CNCCCOc1ccc(C(C)(C)c2ccccc2)cc1	/	79µM	/	/	/	7.9µM
COc1ccc(CN=C2NN=C(c3ccccc3)CS2)cc1	?	/	.	.	.	35µM
COc1cccc(C2/C(=C(\O)c3ccc4c(c3)OCCO4)C(=O)C(=O)N2c2nnc(C)s2)c1 (stereo not drawn)	.	?	.	/	.	.[0.501 µM]
O=C(NCc1ccccc1)c1ccc(CNS(=O)(=O)c2ccc(Br)cc2)cc1	.	/	/	/	.	.
O=C(Nc1ccccc1)c1cccc(S(=O)(=O)Oc2ccc([N+](=O)[O-])cc2)c1	.	.	.	.	.	.
c1csc(-c2nc3ccccc3s2)c1	.	.	.	.	.	20µM
O=C(NCCc1ccccc1)c1ccc(-c2cccnc2)c2ccoc12	/	/	.	?	/	/
COC(=O)/C=C1\N/C(=N/c2nc(C)c3cc(OC)ccc3n2)NC1=O	.	.	.	.	.	.
COc1ccc(S(=O)(=O)Nc2ccc(O)c(Sc3ncn[nH]3)c2)cc1	.	.	.	.	.	13µM
Cc1cccc(-n2c(CNC(=O)c3ccc(S(=O)(=O)N4CCCCC4)cc3)n[nH]c2=S)c1	35µM	.	.	.	.	7.1µM
C=Cc1ccc(Cn2c(C)c(CNCc3cccc(Br)c3)c(C(=O)O)c2C)cc1	.	?	/	/	.	.
COc1ccc(Oc2ncc3nc(CCc4ccccc4)c(=O)n(C4CC4)c3n2)cc1	/	/	/	/	/	.[12.7 µM]
N=C(c1cccc([N+](=O)[O-])c1)N1CCCCCC1	.	.	.	/	.	.
COCCN(CCOC)C(=O)c1ccc(NS(=O)(=O)c2ccc3[nH]c(=O)[nH]c3c2)cc1	.	?	.	.	.	/
COc1ccc(C)cc1N(CC(=O)Nc1ccc(S(=O)(=O)N2CCCC2)cc1)S(C)(=O)=O	?	.	.	.	.	.[0.501 µM]
CCOC(=O)c1c(NC(=O)COC(=O)c2cnccn2)sc(C(=O)NC)c1C	.	.	.	.	.	.[0.501 µM]
CCCN1CCC(=O)N(CCO)CC1	.	.	.	.	.	45µM
CCOC(=O)c1[nH]c2c(c1-c1ccc(OC)cc1)C(=O)CC(c1ccc(OC)c(OC)c1)C2 (stereo not drawn)	.	?	.	.	.	50µM
CSc1ccc(CN2CCN(C(=O)CC(C)C)CC2)cc1	20µM	79µM	.	.	?	.[0.501 µM]
Cc1snc(SCC(=O)c2ccc(Cl)cc2)c1C#N	.	.	.	.	.	20µM
Cc1ccc(C(=O)NNC(=O)C(NC(=O)c2cccc(C)c2)C(C)C)cc1 (stereo not drawn)	.	.	.	/	.	.
SMILES	JMJD2A Tudor	BAZ2B inh	Six1-Eya2 inh	CtBP-E1A inh	HP1b chromo inh	G9a block
Cc1csc2nc(CCNS(=O)(=O)c3ccc(F)cc3)cn12	.	.	/	/	.	.
O=C(C[C@H]1C=C[C@@H](NC(=O)Cc2cccnc2)[C@@H](CO)O1)NCc1ccc2c(c1)OCO2	/	/	.	.	/	/
CC1=C(C(=O)Nc2ccc(C)cc2C)C(c2ccccc2[N+](=O)[O-])n2ncc(C(=O)Nc3ccccc3)c2N1 (stereo not drawn)	?	.	/	/	.	7.08µM
Cc1cc(C)n(-c2nc(C)c(C)c(=O)n2CC(=O)Nc2ccc(Cl)c(Cl)c2)n1	.	.	/	/	.	4.5µM
CCOC(=O)C1CCN(C(=O)c2ccc(OCC(=O)Nc3cccc(C(F)(F)F)c3)c(OC)c2)CC1	.	.	.	.	.	.[0.501 µM]
O=C(CNC(=O)c1ccncc1)N/N=C/c1ccccn1	?	79µM	.	?	.	.
